Data on 19 molecules can be found in PubChem BioAssay (NCATS).

The target in assay [1] is Cytochrome P450 1A2 (Homo sapiens) (UniProt P05177). Briefly: p450-cyp1a2 (AID 410). Further: potency means the concentration at half of the fitted maximal effect. To be noted: recombinant CYP1A2, luciferin-ME demethylation, luminescence; series mostly up to 57 µM. An outline of the steps: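 20nM CYP1A2 with 100uM Luciferin-ME (at Km) in 100mM KPO4; compound preincubated 10 min, NADPH regeneration added, 60 min at room temperature. Luciferin quantified by luminescence after detection reagent; normalized to 57 uM furafylline.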
Chain of Cytochrome P450 1A2 (Homo sapiens) (P05177 whole entry, looked up): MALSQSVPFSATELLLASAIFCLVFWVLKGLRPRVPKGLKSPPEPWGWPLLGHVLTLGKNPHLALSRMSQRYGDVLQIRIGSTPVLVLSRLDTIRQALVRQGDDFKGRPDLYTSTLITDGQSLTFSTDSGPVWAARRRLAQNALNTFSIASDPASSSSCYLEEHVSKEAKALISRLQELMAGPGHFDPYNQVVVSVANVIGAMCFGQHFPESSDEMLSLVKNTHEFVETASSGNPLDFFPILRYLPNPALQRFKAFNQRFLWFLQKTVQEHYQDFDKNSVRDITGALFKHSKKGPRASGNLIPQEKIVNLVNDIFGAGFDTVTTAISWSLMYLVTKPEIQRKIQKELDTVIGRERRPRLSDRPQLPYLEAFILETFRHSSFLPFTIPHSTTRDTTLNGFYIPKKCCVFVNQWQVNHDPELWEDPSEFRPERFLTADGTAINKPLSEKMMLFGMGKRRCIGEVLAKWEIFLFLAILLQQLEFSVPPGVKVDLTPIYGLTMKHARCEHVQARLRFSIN

The target in assay [2] is Glucocorticoid receptor (Homo sapiens) (UniProt P04150). Briefly: GR-GFP Redistribution (AID 450;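 active means compounds whose dose series gives a full or clear partial fitted curve of increased nuclear translocation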; further: potency means the concentration at half of the fitted maximal effect). To be noted: U2OS GR-GFP nuclear translocation, laser cytometry, 2 h.
Chain of Glucocorticoid receptor (Homo sapiens) (P04150 whole entry, looked up, the tested form may be a part): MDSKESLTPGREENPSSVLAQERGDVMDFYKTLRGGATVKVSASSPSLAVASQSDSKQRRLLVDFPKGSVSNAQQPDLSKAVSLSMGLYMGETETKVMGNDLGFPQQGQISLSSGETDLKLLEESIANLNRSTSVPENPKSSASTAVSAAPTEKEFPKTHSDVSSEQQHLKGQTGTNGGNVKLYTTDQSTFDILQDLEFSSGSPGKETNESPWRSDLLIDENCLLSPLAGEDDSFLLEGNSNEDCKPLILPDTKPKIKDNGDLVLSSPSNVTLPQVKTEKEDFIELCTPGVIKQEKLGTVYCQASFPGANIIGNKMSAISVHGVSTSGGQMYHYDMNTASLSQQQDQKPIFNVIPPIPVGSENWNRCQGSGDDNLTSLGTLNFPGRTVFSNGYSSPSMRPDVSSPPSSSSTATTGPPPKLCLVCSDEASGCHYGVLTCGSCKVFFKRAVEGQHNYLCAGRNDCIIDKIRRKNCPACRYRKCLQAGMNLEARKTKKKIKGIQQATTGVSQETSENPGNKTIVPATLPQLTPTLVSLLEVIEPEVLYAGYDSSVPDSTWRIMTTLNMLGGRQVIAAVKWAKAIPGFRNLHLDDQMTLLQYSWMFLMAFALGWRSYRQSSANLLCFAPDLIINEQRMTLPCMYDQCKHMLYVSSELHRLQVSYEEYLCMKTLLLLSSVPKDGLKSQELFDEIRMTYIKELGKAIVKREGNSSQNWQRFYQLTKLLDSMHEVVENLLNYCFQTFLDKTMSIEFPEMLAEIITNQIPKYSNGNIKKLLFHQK
Assay [3] concerns the target Mitogen-activated protein kinase 10 (Mus musculus) (UniProt Q61831). In words: JNK3 AlphaScreen Assay (AID 530; active means well fitted curve in either direction with a large enough effect, not every such curve was filed as active;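 further: kinase came from lysate of stimulated human HepG2 cells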; further: potency means the concentration at half of the fitted maximal effect;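 on activity change, negative = inhibition: signal reports phosphorylation of biotinylated GST-cJun 1-79 at Ser73 with 10 µM ATP; on the % scale 0 is the no-effect control and ±100 the full control effect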). To be noted: JNK3 lysate, c-Jun phosphorylation; series mostly up to 57.1 µM. The essentials:
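Compound titrations were preincubated 15 minutes at room temperature with substrate, antibody and pre-activated JNK3-containing HepG2 lysate. Reactions were started with 10 uM ATP and stopped with EDTA-containing bead buffer for AlphaScreen detection.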

A short description of assay [4]: Cell Viability - BJ (AID 421).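 Further: potency means the concentration at half of the fitted maximal effect; cells exposed to compound for 40 hours at 37 °C before readout.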 To be noted: BJ fibroblast viability, qHTS. The essentials: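 Quantitative HTS: ATP depletion in BJ cells after 40 hr compound exposure in complete culture medium, detected with CellTiter-Glo; AC50 from standard Hill fits.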
For orientation: In qHTS, concentration-response curves come from the screen itself.

Assay [5] can be described thus: Cell Viability - Jurkat (AID 426;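 active means dose-dependent loss of cell ATP signal giving a full or clear fitted curve, ranked by lower potency value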; further: potency means the concentration at half of the fitted maximal effect). To be noted: qHTS. An outline of the steps: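 Jurkat (Clone E6-1) cells, 5000/well in complete medium, exposed to compounds for 40 hr at 37C; intracellular ATP measured by CellTiter-Glo luminescence after 20 min at room temperature. AC50 from Hill fits.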
Assay [6] can be described thus: Cell Viability - Hek293 (AID 427;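 active means compounds whose dose-response curve shows a full or clear partial loss of cell viability, called from curve shape rather than a numeric limit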;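 further: potency means the concentration at half of the fitted maximal effect; cells exposed to compound for 40 hours at 37 °C before reading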). The conditions noted are these: qHTS. The essentials: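 AC50 values derive from Hill-modelled concentration-response of ATP-based luminescence, normalized between DMSO-only and 100 uM tamoxifen controls. Cells were exposed in complete culture medium for 40 hr at 37 °C before detection.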
Assay [7] in a line: Cell Viability - HepG2 (AID 433).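 Further: potency means the concentration at half of the fitted maximal effect; potency for ATP loss meaning cytotoxicity.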 The conditions noted are these: qHTS. The essentials:
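In this qHTS format, a 40 h, 37 °C compound incubation of HepG2 cells in complete medium precedes a 20 min CellTiter-Glo step at room temperature. Tamoxifen and doxorubicin serve as positive controls; Hill-equation fits yield AC50.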

Assay [8] in a line: Cell Viability - MRC5 (AID 434).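 Further: potency means the concentration at half of the fitted maximal effect; potency reflects cytotoxicity seen as loss of intracellular ATP.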 To be noted: MRC5 lung fibroblast viability, qHTS. The essentials:
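qHTS cytotoxicity in human lung fibroblast MRC5 cells; 40 hr treatment, 37 °C; cellular ATP by luciferase luminescence; DMSO = 0%, 100 uM tamoxifen = 100% inhibition; Hill-fit AC50.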

Assay [9] is described as follows: Cell Viability - SK-N-SH (AID 435).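 Further: potency means the concentration at half of the fitted maximal effect; compound exposure lasted 40 h at 37 °C.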 To be noted: SK-N-SH neuroblastoma cell viability qHTS. The essentials: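 Human neuroblastoma line, 40 h exposure at 37 °C, ATP quantified via luciferase luminescence; DMSO and 100 uM tamoxifen define 0 and 100% inhibition for AC50 fitting.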
A short description of assay [10]: Cell Viability - NIH 3T3 (AID 541; active means well fitted curve in the direction sought with a large enough effect; an effect the other way counts as inactive or inconclusive; further: nearly all actives have a fitted effect of over 25% in size; further: potency means the concentration at half of the fitted maximal effect;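 on activity change, negative = cytotoxicity: plate controls were DMSO alone for no effect and tamoxifen positive control for full effect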). To be noted: NIH 3T3 cell viability, qHTS; activity change, negative = cytotoxicity: at 92.2 µM (top of the series). The essentials: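 Mouse NIH 3T3 fibroblasts, 1000 cells/well, rested 5 hr at 37 °C, then exposed to compound for 40 hr at 37 °C in complete medium. Viability read as intracellular ATP by CellTiter-Glo luminescence; AC50 from Hill-equation fits of concentration-response data.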

The nature of assay [11]: Cell Viability - HUV-EC-C (AID 542; active means well fitted curve in the direction sought with a large enough effect; an effect the other way counts as inactive or inconclusive; further: nearly all actives have a fitted effect of over 35% in size; further: potency means the concentration at half of the fitted maximal effect; on activity change, negative = cytotoxicity: on the % scale 0 is the no-effect control and ±100 the full control effect). To be noted: HUV-EC-C endothelial cell viability, qHTS; series mostly up to 92.2 µM. An outline of the steps: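 HUV-EC-C human vascular endothelial cells, 1000/well, exposed to compound for 40 hr at 37 °C in complete medium. Intracellular ATP was read by CellTiter-Glo luminescence. AC50 came from Hill-equation fits of concentration-response data.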

Assay [12] can be described thus: Cell Viability - H-4-II-E (AID 543; active means well fitted curve in the direction sought with a large enough effect; an effect the other way counts as inactive or inconclusive; further: nearly all actives have a fitted effect of over 35% in size; further: potency means the concentration at half of the fitted maximal effect). The conditions noted are these: H-4-II-E rat hepatoma viability; series mostly up to 92.2 µM. The essentials: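 Rat hepatoma H-4-II-E cells, 1500 per well, treated 40 h at 37 °C in complete medium. Cellular ATP read by CellTiter-Glo luminescence; AC50 from Hill fits of concentration-response.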
The nature of assay [13]: Cell Viability - SH-SY5Y (AID 544; active means well fitted curve in the direction sought with a large enough effect; an effect the other way counts as inactive or inconclusive;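 further: 0% = DMSO alone and -100% = 100 µM tamoxifen; nearly all actives have a fitted effect of over 55% in size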). The conditions noted are these: SH-SY5Y neuroblastoma cell viability; viability change, negative = cytotoxic: at 92.2 µM (top of the series). An outline of the steps:
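SH-SY5Y human neuroblastoma cells (1500/well) incubated 5 h, then compound-treated 40 h at 37 °C in complete medium. Viability read as intracellular ATP by CellTiter-Glo luminescence after 20 min; AC50 from Hill-equation fits of qHTS concentration-response.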

A short description of assay [14]: Cell Viability - Renal Proximal Tubule (AID 545; active means well fitted curve in the direction sought with a large enough effect; an effect the other way counts as inactive or inconclusive;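 further: 0% = DMSO only and -100% = 100 µM tamoxifen; nearly all actives have a fitted effect of over 40% in size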). The conditions noted are these: renal proximal tubule cells viability, primary cells of rat origin; activity change, negative = cytotoxicity: at 91.7 µM (top of the series). An outline of the steps:
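In this qHTS format, normal rat kidney-derived proximal tubule cells in complete culture medium receive compound titrations, then sit 40 hours at 37 °C before luciferase-based ATP quantitation; potency is reported as AC50 from concentration-response curves.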

The target of assay [15] is Glucocorticoid receptor (Homo sapiens) (UniProt P04150). In words: GR-EFC Redistribution (AID 451). Further: potency means the concentration at half of the fitted maximal effect. The conditions noted are these: CHO-K1 GR-EFC translocation, beta-gal luminescence, 2 h. The essentials: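 Translocation of GR-ED fusion to nuclear EA restores b-gal, read by luminescence after 1 h room-temperature detection. Engineered CHO-K1 biosensor cells, 1,000/well, exposed 2 h at 37 C to titrations up to 46 uM final.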

Assay [16] is described as follows: Stat Signaling Pathway (AID 446; active means well fitted curve in either direction with a large enough effect, not every such curve was filed as active;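 further: ME-180 cervical cancer cells given 40 pM IL-6 alongside compound; SIE-controlled beta-lactamase reporter measured as 460/530 nm FRET emission ratio; on the % scale 0 is the no-effect control and ±100 the full control effect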). To be noted: ME-180 SIE beta-lactamase reporter, IL-6 stimulated, 5 h. An outline of the steps:
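IL-6/STAT signaling read in ME-180 cells via an SIE beta-lactamase reporter. Stimulus was 40 pM IL-6 (its AC50) for 5 hrs, so both activation and inhibition register.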

A short description of assay [17]: Cell Viability - N2a (AID 540; active means well fitted curve in the direction sought with a large enough effect; an effect the other way counts as inactive or inconclusive; further: nearly all actives have a fitted effect of over 45% in size; further: potency means the concentration at half of the fitted maximal effect;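 on activity change, negative = cytotoxicity: plate controls were DMSO alone for no effect and tamoxifen control for full effect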). The conditions noted are these: N2a mouse neuroblastoma cell viability; activity change, negative = cytotoxicity: at 92.2 µM (top of the series). The essentials:
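Mouse neuroblastoma N2a cells, 1500/well, exposed to compounds 40 h at 37 °C in complete medium. Viability measured as cellular ATP by CellTiter-Glo luminescence; AC50 from Hill fits of concentration-response.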

Assay [18] can be described thus: AP1 Signaling Pathway (AID 357; active means well fitted curve in either direction with a large enough effect, not every such curve was filed as active;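 further: ME-180 reporter cells stimulated with EGF at its EC50 level; on the % scale 0 is the no-effect control and ±100 the full control effect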). To be noted: ME-180 (cervical carcinoma) AP-1-bla reporter, EGF-induced, beta-lactamase ratio, 5 h. An outline of the steps: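 A ratiometric CCF4 readout (405 nm excitation; 460 and 530 nm emission) quantified AP-1-driven beta-lactamase in ME-180 cells after 5 h with compound and EC50 EGF; AC50 values were derived for activators and inhibitors.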

“And” between values parts separate entries of the source, which are not always exact repeats. Identical values can stand only once. A number with no mark means an inactive call. Records with an inconclusive call do not appear. The source made the active and inactive calls. Unless noted, the call rests on the fitted dose curve.

In the case of `Cn1cc(C2=C(c3ccc(Cl)cc3Cl)C(=O)NC2=O)c2ccccc21`, the Potency in [1] is 3.16 µM (active); in assay [2], over 46 µM. Moreover, in assay [3], the Potency entry was “inactive”.

Consider `N[C@@H](CC(=O)O)C(=O)O`, for which the Potency in [2] was over 46 µM.

With `Nc1ccc([N+](=O)[O-])cc1O`, the Potency in assay [4], in assay [5], in [6], in assay [7], in [8] and in assay [9] was over 92 µM each time. For the same molecule, in assay [10], the Potency is 20 µM (active). In addition, the Potency entry in assay [3], in assay [11], in assay [12] and in [13] was “inactive” in each case. The activity change, negative = cytotoxicity in assay [14] was -10.2%.

Take `C[C@@H](CN1CCC(Cc2ccccc2)CC1)[C@@H](O)c1ccc(O)cc1`: the Potency in assay [2] and in assay [15] was over 46 µM in each case. Also, the Potency entry in [3] was “inactive”.

For `O=C(Nc1ccccc1)c1cc([N+](=O)[O-])ccc1Cl`, the Potency in [1] is 5.01 µM (active) and 631 nM (active); in [2], over 46 µM; in assay [15], over 46 µM. Further, the activity, negative = inhibition in assay [16] (at 38 µM (top of the series)) was -18.8%. In assay [3], the Potency entry was “inactive”.

As to `N#C/C(=C\c1c[nH]c2ccccc12)C(=O)c1ccc(O)c(O)c1`, the Potency is 1.26 µM (active) in [1] and over 46 µM in assay [2]. Also, the activity, negative = inhibition in [16] (at 38 µM (top of the series)) was -11%.

As for `CCCOC(=O)c1ccc(O)cc1`, the Potency in assay [4], in assay [5], in assay [6], in assay [7], in assay [8] and in assay [9] was over 92 µM each time. The Potency entry in [3], in [17], in assay [10], in assay [11], in assay [12] and in assay [13] was “inactive” in each case. In addition, the activity change, negative = cytotoxicity in assay [14] is -13.5% and -15.2%.

In the case of `O=C1CN(/N=C/c2ccc([N+](=O)[O-])o2)C(=O)N1`, the Potency in assay [4] was over 92 µM; in assay [5], 7.84 µM (active); in [8], over 92 µM; in assay [17], 31.6 µM (active). The Potency entry in assay [3] and in [11] was “inactive” throughout. Besides, in assay [10], the activity change, negative = cytotoxicity was -97.7% (active).

As to `O=c1[nH]c2cc(C(F)(F)F)ccc2n1-c1cc(C(F)(F)F)ccc1O`, in assay [18] (at 38 µM (top of the series)), the activity change, negative = inhibition was -14.9%. Further, the Potency in assay [2] was over 46 µM.

Take `CCCCCCCC/C=C\CCCCCCCC(=O)NCCO`: the Potency in assay [2] and in [15] was over 46 µM in each case. The Potency result in [3] was “inactive”.

Consider `O=C(O)[C@@H]1C[C@@H](C(=O)O)N1`, for which the Potency in assay [1] was 31.6 µM (active); in assay [2] it was over 46 µM. The Potency entry in assay [3] was “inactive”.

On to `COc1ccccc1N1CCN(CCN(C(=O)c2ccc(I)cc2)c2ccccn2)CC1`, for which the activity change, negative = inhibition in [18] (at 38 µM (top of the series)) is -13.6%. For the same molecule, the Potency in [2] is over 46 µM. For the same molecule, in assay [3], the Potency entry is “inactive”.

As to `O=C(O)Cc1ccc(-c2ccccc2)cc1`, the activity change, negative = inhibition in [18] (at 17.2 µM (top of the series)) is 3.75% and 6.11%. Moreover, in [16] (at 17.2 µM (top of the series)), the activity, negative = inhibition was -10.3% and 7.71%. In addition, the Potency in assay [2] and in assay [15] was over 20.6 µM throughout. In addition, the Potency entry in assay [3] was “inactive”.

As to `Nc1ccc(O)c([N+](=O)[O-])c1`, the Potency in assay [4] was over 92 µM; in assay [5], 20.7 µM; in assay [6] it was over 92 µM; in assay [7], over 92 µM; in assay [8], over 92 µM; in assay [9], over 92 µM. Also, the Potency in assay [10] is 25.1 µM (active). Besides, the Potency entry in assay [3], in [11] and in assay [12] was “inactive” throughout. In addition, the activity change, negative = cytotoxicity in assay [14] was 0.95%.

Turning to `N=C1N=C(N)c2cc3ccccc3cc21`, the Potency in assay [4] was 62.7 µM (active); in assay [5], 32.2 µM (active); in assay [7], 54.6 µM (active); in assay [9], 33.3 µM (active); in assay [11], 50.1 µM (active); in [12], 31.6 µM (active). Besides, in assay [3], the Potency result is “inactive”. Further, the activity change, negative = cytotoxicity in [17] was -112% (active); in assay [10] it was -134% (active); in assay [14], -85.8% (active). Further, in assay [13], the viability change, negative = cytotoxic is -99% (active).

Consider `C[C@@H](NC(=O)/C(C#N)=C/c1ccc(O)c(O)c1)c1ccccc1`, for which the Potency is 31.6 µM (active) in assay [1], over 46 µM in assay [2], over 46 µM in assay [15] and 12.6 µM (active) in assay [3].

For `O=C(O)/C=C\C(=O)O`, the Potency in assay [4], in [5], in assay [6], in assay [7], in assay [8] and in [9] was over 92 µM in each case. Further, the Potency entry in [3], in assay [17], in assay [10], in assay [11], in assay [12] and in [13] was “inactive” each time. The activity change, negative = cytotoxicity in [14] is -6.17%.

As for `CN(C)c1ccc(N=NS(=O)(=O)O)cc1`, the Potency in assay [4] is over 92 µM; in assay [6], over 92 µM; in assay [8], over 92 µM; in assay [9], over 92 µM; in assay [17], 31.6 µM (active); in assay [12], 0.126 µM (active). Further, the Potency result in [3] and in assay [11] was “inactive” in each case. Moreover, in [14], the activity change, negative = cytotoxicity is 12.3%.

As for `NCCO`, the Potency in assay [4], in assay [5], in [6], in [7], in assay [8] and in assay [9] was over 92 µM each time. The Potency entry in assay [17], in assay [10], in assay [11] and in [12] was “inactive” in each case. Further, in [14], the activity change, negative = cytotoxicity was -3.73%.
